# SMN2 splice enh = increases expression of the SMN2 splice variant; HEK293 SMN2-luciferase splicing reporter, luminescence, 30-36 h; Potency, µM (highest dose often 46.1 µM), for inactives: at the highest dose activity change, positive = activation, usual class: activators; actives 2.8% (n = 210,000); note: % of control where 0% means no effect; nearly all actives have a fitted effect of over 55% in size
#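 qHTS luciferase splicing reporter: luminescence rises when SMN2 exon 7 is included in transfected HEK293 cells. Compound exposure lasted 30-36 h at 37C, with 4.5 mM final sodium butyrate as control, followed by a ONE-Glo read.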
# NPC1 promoter act = activates the NPC1 promoter; AID 485313; Potency, µM (top dose mostly 9.22 µM), for inactives: at the top dose activation, usual class: activators; actives 2.4% (n = 320,000); Huh7 NPC1 promoter luciferase reporter, 24 h; note: % of control where 0% means no effect; nearly all actives have a fitted effect of over 60% in size
#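 Stable NPC1-promoter luciferase Huh7 line; cpd (DMSO) 24 h, 37 °C, 5% CO2; Amplite luciferase reagent 10 min RT; luminescence readout. qHTS format.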
# FLuc counter = firefly luciferase modulation, counter-screen for miR-21 project. purified FLuc, Km substrates, luminescence inhibition. Potency, µM (doses to about 57.5 µM), without a hit: at the top dose activity change, negative = inhibition, hits mostly inhibitors. actives 6.9% (n = 360,000). P08659. AID 588342;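 note: plate controls were vehicle for no effect and reference inhibitor for full effect; nearly all actives have a fitted effect of over 55% in size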
# Target sequence (P08659 whole entry, looked up): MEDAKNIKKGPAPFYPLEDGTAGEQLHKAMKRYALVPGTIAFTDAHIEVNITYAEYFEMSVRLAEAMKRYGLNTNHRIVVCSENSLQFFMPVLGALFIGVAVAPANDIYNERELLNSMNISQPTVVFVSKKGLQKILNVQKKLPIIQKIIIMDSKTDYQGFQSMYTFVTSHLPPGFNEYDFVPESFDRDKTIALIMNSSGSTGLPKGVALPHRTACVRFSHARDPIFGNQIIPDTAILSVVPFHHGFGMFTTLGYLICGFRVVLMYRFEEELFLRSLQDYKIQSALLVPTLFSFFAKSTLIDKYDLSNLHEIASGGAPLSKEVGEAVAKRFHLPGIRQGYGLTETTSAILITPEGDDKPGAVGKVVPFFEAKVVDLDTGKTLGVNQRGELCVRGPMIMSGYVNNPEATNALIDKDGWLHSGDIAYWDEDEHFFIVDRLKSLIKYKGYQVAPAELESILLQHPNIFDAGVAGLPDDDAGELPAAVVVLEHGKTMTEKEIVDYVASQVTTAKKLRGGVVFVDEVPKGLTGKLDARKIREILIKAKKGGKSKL
#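 Biochemical qHTS of compounds, final roughly 60 µM downward over six points, against 10 nM purified firefly luciferase using Km concentrations of substrates (10 uM D-luciferin, 10 uM ATP) in Tris acetate pH 7.5 buffer; luminescence output.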
# Luc counter = blocks Kinase-Glo luciferase, a counter-screen artifact; Kinase-Glo luciferase, ATP luminescence, 8 min; Potency, µM (highest dose often 38.3 µM), without a hit: at the top dose activity change, negative = inhibition, actives largely listed as inhibitors; Q27757; actives 0.28% (n = 200,000); AID 1379; note: % is set by controls: 0 for no effect and ±100 for the full control effect; nearly all actives have a fitted effect of over 60% in size
#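 Recombinant Kinase-Glo luciferase, 10 uM ATP (linear range), luciferin; imidazole pH 7.2 / KCl / MgCl2 / Tween / BSA buffer; 8 min RT; luminescence.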
# ELG1 genotoxic = genotoxicity induction in ELG1-luciferase HEK293T cells. HEK293T ELG1-luciferase reporter, luminescence, 16 h. Potency, µM (highest dose often 46 µM), inactives show top-dose activity change, positive = activation, most hits filed as activators. actives 1.3% (n = 330,000); note: % of control where 0% means no effect; nearly all actives have a fitted effect of over 60% in size
#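 16 hr compound incubation (37 °C, 5% CO2) of HEK293T cells carrying luciferase-tagged ELG1; luciferase then measured by ONE-Glo luminescence after 30 min at RT.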
# Rab9 promoter act = activators of Rab9 promoter; actives 2.8% (n = 320,000); Huh7 Rab9 promoter-luciferase reporter, luminescence, 24 h; Potency, µM (doses to about 9.22 µM), for inactives: at the top dose activation, negative = inhibition, actives largely listed as activators; AID 485297; note: % of control where 0% means no effect; nearly all actives have a fitted effect of over 60% in size
#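 Stable Rab9-luc Huh7, 1500 cells/well, 2 h settle; cmpd in DMSO, 24 h, 37 °C/5% CO2; luciferase reagent 10 min RT; luminescence.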
# * marks the source's active call; other numbers are inactive results; ? = inconclusive; · = no result shown; [ ] = remark or other dose. A selection: hits, their analogues and other compounds. The true share with any hit is near 7.5%. Calls come from the whole dose curve; as a rule, active = well fitted curve in the direction sought with a large enough effect; inconclusive = small, poorly fitted or top-dose-only effect, or another doubt; inactive = no such curve, though single readings can be large; an effect the other way counts as inactive or inconclusive. Potency is the fitted concentration of half-maximal effect.
SMILES,SMN2 splice enh,NPC1 promoter act,FLuc counter,Luc counter,ELG1 genotoxic,Rab9 promoter act
COc1cccc(-c2cc(C(=O)NCc3ccco3)c3ccccc3n2)c1,·,9%,21µM*,·,-11%,1%
Cc1csc(NC(=O)CSc2nnc(NC(=O)NC(C)(C)C)s2)n1,·,3%,6µM*,·,26%,4%
Cc1cc(C(=O)NC2CCC(C)CC2)c(C)o1 (centres undefined),·,1.4µM*,9.5µM*,·,5.2µM*,1.8µM*
CCN(CC)c1ccc(NC(=O)c2ccc(Br)o2)cc1,11µM*,1.6µM*,5.4µM*,-2%,?,0.79µM*
CSCCC(NC(=O)c1ccco1)C(=O)N1CC(C)OC(C)C1 (centres undefined),·,-1%,4%,·,-2%,-3%
CCn1nnnc1SCC(=O)N(C)C1CCS(=O)(=O)C1 (centres undefined),·,2%,·,·,1%,-5%
O=S(=O)(c1ccc(F)cc1)N1CCC(n2c(C(F)(F)F)nc3cccnc32)CC1,·,·,-10%,·,·,·
O=C(Nc1ccc(C(=O)N2CCCCC2)cc1)c1cccs1,·,14%,?,·,?,13%
CCc1ccc(OCC2c3cc(OC)c(OC)cc3CCN2C(=O)c2ccc(S(=O)(=O)N3CCCC3)cc2)cc1 (centres undefined),·,·,-1%,·,·,·
O=C1CCC(C(=O)N2CCN(c3cnccn3)CC2)CN1CCc1cccc(F)c1 (centres undefined),·,4%,-9%,·,1%,5%
CCCN1CCN(C(=O)c2oc3ccccc3c2NC(=O)COc2ccc(OC)cc2)CC1,·,-1%,-1%,·,-10%,0%
Cc1oc(-c2nc3ccccc3n2C)cc1C(=O)c1ccccc1,1.6µM*,0.5µM*,0.38µM*,?,1.8µM*,0.32µM*
CSc1c(-c2ccccn2)c(N)nn1C(=O)C1CC1,·,0%,19µM*,·,0%,0%
CC(C)(C)c1ccc(NC(=O)COc2ccc(-n3ccnc3)cc2)cc1,·,0%,15µM*,-4%,-4%,-23%
COc1cccc(-c2cc3nc4c(c(N5CCC6(CC5)OCCO6)n3n2)CCC4)c1,-8%,-8%,27µM*,2%,-8%,-1%
O=C(c1ccc2c(Cl)c3c(nc2c1)CCCC3)N1CCN(c2cccc(C(F)(F)F)c2)CC1,2%,·,-11%,·,·,·
COc1ccc(C2C(C(=O)O)CCC(=O)N2c2ccc(C)cc2)cc1OC (centres undefined),·,1%,0%,·,0%,-1%
Cc1ccccc1CSc1cn(CC(=O)N2CCCCCC2)c2ccccc12,·,·,-3%,·,·,·
NC(=O)C1CCCN(C(=O)c2ccc3c(c2)NC(=O)CS3)C1 (centres undefined),·,0%,5%,·,-1%,2%
COc1ccc2[nH]c3c(c2c1)CCN1C(=O)C(CC(=O)NCc2ccco2)C[C@H](C(=O)N2CCOCC2)[C@@]31CCC1CCCC1 (some centres undefined),·,·,·,·,0%,·
CC(C)n1cc(NC(=O)COc2ccccc2Cl)cn1,·,-4%,-4%,·,3%,5%
CCCCCCCC(=O)Nc1cc(C(=O)NCCC)ccc1N1CCC2(CC1)CC(c1ccccc1)=NO2,·,-7%,2%,·,-7%,2%
O=C(Nc1noc2ccccc12)c1cccc(F)c1,?,·,2.4µM*,·,·,·
CN(C)c1ccc(N=Nc2cccc(F)c2)cc1,·,2µM*,0.24µM*,·,0.65µM*,3.5µM*
COc1ccc(-c2nc(CCNC(=O)c3cccs3)cs2)cc1,-71%,1%,27µM*,-1%,?,-5%
SMILES,SMN2 splice enh,NPC1 promoter act,FLuc counter,Luc counter,ELG1 genotoxic,Rab9 promoter act
CCN(CC(=O)Nc1c(F)cccc1F)C(=O)c1ccc(N2CCCCC2)c([N+](=O)[O-])c1,·,1%,-1%,·,9%,-3%
O=C(Nc1ccc(NC(=S)NC(=O)c2ccco2)cc1)c1ccccc1,·,-3%,1%,·,15%,13%
O=[N+]([O-])c1ccc(NNC(=S)Nc2ccc(F)cc2)cc1,-55%,22%,19µM*,-12%,7%,13%
N#Cc1c(NC(=O)c2cccnc2)sc2c1CCC2,3%,-16%,9.5µM*,-6%,?,-5%
O=C(/C=C/c1ccc(-c2ccccc2[N+](=O)[O-])o1)c1ccc(Br)cc1,-13%,19%,?,4%,5%,3%
O=C(CSc1nc2nccnc2c(=O)n1CCc1c[nH]c2ccccc12)Nc1ccccc1,·,·,-5%,·,·,·
CCc1ccc(NC(=O)c2cc(-c3ccc4c(c3)OCO4)on2)cc1,·,-5%,-4%,·,3%,-4%
COc1ccc(/C=C2\SC(=S)N(CCC(=O)N3CCCCC3)C2=O)cc1,·,-8%,?,·,-5%,-5%
CCOc1ccc(C2=Nc3ccccc3C(c3ccc(N4CCOCC4)cc3)=NN2)cc1,?,?,?,-6%,10%,2.8µM*
CCOC(=O)c1ccccc1NC(=O)COC(=O)CN1C(=O)C2CC=CCC2C1=O (centres undefined),·,2%,5%,·,-2%,8%
COc1ccc(C(=O)N/N=C/c2ccc(N3CCOCC3)s2)cc1OC,·,-3%,-13%,·,-1%,-7%
Cc1cccc(NC(=S)NC(=O)c2ccc(-c3ccccc3)cc2)n1,·,2.8µM*,11µM*,·,?,2.2µM*
COc1ccc(C(C)=O)c(O)c1,-7%,·,·,-13%,·,·
Cc1nc2cc(-c3ccc(F)cc3)[nH]n2c(=O)c1C,·,2µM*,8.5µM*,·,16µM*,?
CCc1ccc(NC(=O)CCc2c(C)nn(-c3ccc(N4CCCCC4)nn3)c2C)cc1,·,?,12µM*,·,13%,?
CC(C)CSc1nnc2c3ccccc3n(C)c2n1,·,18%,11µM*,·,?,6%
COc1ccc(NC(=O)c2nnn(CC(=O)Nc3ccc4c(c3)OCO4)c2N)c(OC)c1,·,19%,1.9µM*,·,1%[9.26 µM],18%
Cc1cc(NS(=O)(=O)c2ccc(Nc3nc(-c4ccc(C)c(C)c4)cs3)cc2)no1,-16%,-2%,?,3%,-3%,-2%
O=C(Nc1ccc(Cl)cc1)c1cccs1,23%,·,12µM*,-7%,·,·
CSc1ccccc1-c1nnc(-c2ccc(C)cc2)o1,10µM*,?,1.5µM*,2%,?,?
C/C(=N\NC(=O)c1ccccc1Cl)c1ccccn1,·,23%,24µM*,·,15µM*,-21%
COc1cccc(C2=NOC(C(=O)NC(C)C)C2)c1 (centres undefined),1%,1%,-2%,5%,1%,-4%
S=C(Nc1ccc(Cl)cc1)c1nc2ccccc2s1,?,4µM*,6.7µM*,2%,11%,3.5µM*

# Screening data from PubChem BioAssay.
